Screening results deposited in PubChem by National Center for Advancing Translational Sciences (NCATS).
BAZ2B block = inhibitors of human BAZ2B bromodomain; Q9UIF8; AlphaScreen BAZ2B-H3K14Ac peptide displacement; Potency, µM (doses to about 114 µM), hits mostly inhibitors; 4.4% of 360,000 active; note: nearly all actives have a fitted effect of over 60% in size
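AlphaScreen luminescence quantifies BAZ2B engagement of H3K14Ac peptide; the protein and biotinylated peptide are both at 50 nM final, buffer PBS pH 7.4 with 0.01% Tween-20, all steps at room temperature.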
HP1b binding inh = blocks HP1-beta chromodomain binding to methylated histone tails; Potency, µM (top dose mostly 114 µM), actives largely listed as inhibitors; 0.56% of 390,000 active; AID 540317; AlphaScreen HP1-beta / biotin-H3K9me3 peptide binding; P83916; note: nearly all actives have a fitted effect of over 70% in size
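Compound inhibition of the preformed complex between 50 nM HP1-beta and 50 nM biotinylated H3K9me3 peptide was read by AlphaScreen. Buffer was PBS pH 7.4 with 0.01% Tween-20. Incubations ran 30 min at room temperature, with 10 ug/mL donor/acceptor beads.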
GLS inh = glutaminase GLS (human) inhibition | 0.21% of 410,000 active | O94925 | Potency, µM (top dose mostly 45.5 µM), actives largely listed as inhibitors | AID 624170 | GLS enzymatic activity, qHTS titration
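Two-point fluorescence kinetic (t0, 30 min RT) for hKGA; glutamate detected via glutamate oxidase–HRP–Amplex Red. Substrate: 1 mM L-glutamine solution; buffer 45 mM KH2PO4, pH 8.2.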
JMJD2A Tudor = inhibitors of human JMJD2A Tudor domain; O75164; 4.4% of 390,000 active; AID 504339; Potency, µM (highest dose often 114 µM), hits mostly inhibitors; AlphaScreen JMJD2A-Tudor / H3K4me3 peptide binding; note: nearly all actives have a fitted effect of over 50% in size
G9a inh = blocks human histone lysine methyltransferase G9a | 8.8% of 350,000 active | AID 504332 | G9a H3K9 monomethylation, AlphaScreen, 2 h | Potency, µM (doses to about 102 µM), hits mostly inhibitors; note: nearly all actives have a fitted effect of over 75% in size
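Compounds were preincubated with 20 nM G9a for 15 min, after which biotinylated H3K9 peptide (500 nM) and SAM (20 uM) started a 2 h room-temperature reaction. Monomethylated product was quantified by antibody-based AlphaScreen chemiluminescence.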
Numbers stand for hits; 0 = inactive; ? = inconclusive; - = no result shown; [ ] = another dose, or the depositor's remark. Shown are actives, neighbours in structure and some others; about 10% of the full set was active somewhere. Calls come from the whole dose curve; as a rule, active = well fitted curve in the direction sought with a large enough effect; inconclusive = small, poorly fitted or top-dose-only effect, or another doubt; inactive = no such curve, though single readings can be large; an effect the other way counts as inactive or inconclusive.

SMILES | BAZ2B block | HP1b binding inh | GLS inh | JMJD2A Tudor | G9a inh
CC(=O)N1CCCc2cc(S(=O)(=O)N3CCC(C)CC3)ccc21 | 0 | 0 | 0 | 0 | 0
COc1cc(/C=C(\C#N)C(=O)Nc2cc(C(F)(F)F)ccc2Cl)ccc1OCC(=O)Nc1cccc(C(F)(F)F)c1 | 0 | 0 | 0 | 0 | 0
COc1ccc(-n2c(SCC(=O)Nc3ccc(C(=O)O)cc3)nnc2-c2cccs2)cc1 | 0 | 0 | 0 | 79µM | ?
Cc1ccccc1N(CC(=O)NCC1CCCO1)C(=O)CCC(=O)Nc1nccs1 (stereo unspecified) | 0 | 0 | 0 | 0 | 0
S=c1[nH]nc(CSCc2ccccc2Cl)n1-c1ccccc1 | 0 | 0 | - | 0 | -
Cc1cc(NC(=O)CSc2ccc3nnc(-c4ccc(F)cc4)n3n2)no1 | 0 | 0 | 0 | 0 | 79µM
Cc1ccc(S(=O)c2ccc(NC(=O)C3CC3)cc2C#N)cc1 (stereo unspecified) | 0 | 0 | ? | 14µM | 0
CN1CCN(c2ncc3nc(-c4ccccc4)c(=O)n(C4CC4)c3n2)CC1 | - | - | - | - | 0[0.501 µM]
CC(=O)OCCCNc1cc(SCc2ccco2)c2nonc2c1[N+](=O)[O-] | ? | ? | 0 | 50µM | ?
CCc1ccc(-n2nc(C)c3c(C)cc(=O)n(CC(=O)Nc4ccc(C(C)=O)cc4)c32)cc1 | 0 | 0 | 0 | 0 | 0
CCN1C(=O)/C(=C/C=C2/SCCN2C)SC1=S | 0 | 0 | 0 | 0[11.4 µM] | 8.91µM
COc1ncc2ncc(=O)n(C[C@H]3CCCO3)c2n1 | - | - | - | - | 0[0.501 µM]
CCOc1ccc(C2/C(=C(/O)c3ccc(S(=O)(=O)N4CCCCC4)cc3)C(=O)C(=O)N2CCCOC)cc1OC (stereo unspecified) | 0 | 0 | 0 | 0 | 79.4µM
O=C(CSc1ccc(-c2ccco2)nn1)c1cccc([N+](=O)[O-])c1 | 0 | 0 | 0 | ? | 10µM
Cn1c(N)c(C(=O)CSc2nnc(NC3CCCCC3)s2)c(=O)n(C)c1=O | 0 | 0 | 0 | 0 | 50µM
Cc1cc(C)cc(NC(=O)COC(=O)CN=C2NS(=O)(=O)c3ccccc32)c1 | 0 | 0 | 0 | 0 | 0
COc1ccc(N=Cc2ccc(N(CCC#N)CCC#N)cc2)cc1 | - | 0 | 0 | 0 | -
O=C(OCc1ccccc1)c1ccc(NCc2cc(O)ccc2O)cc1 | - | ? | ? | 25.1µM | -
O=c1cc[nH]c2c(Cl)cccc12 | 0 | 0 | 0 | 0 | 0[0.501 µM]
CCc1nnc(NC(=O)CSc2ccc(-c3ccc(F)cc3)nn2)s1 | 0 | - | - | - | 45µM
O=C(NCCCO)/C(=C\c1ccco1)NC(=O)c1ccco1 | 0 | 0 | 0 | 0 | 70.8µM
COc1ccc(CNC(=O)C(CCSC)NS(=O)(=O)c2ccc3c(c2)oc(=O)n3C)cc1 (stereo unspecified) | 0 | 0 | 0 | 0 | 0
N#Cc1c(N2C(=O)C3C4C=CC(C4)C3C2=O)sc2c1CCC2 (stereo unspecified) | 0 | 0 | 0 | 0 | 0[12.7 µM]
CCSc1nnc(NC(=O)c2ccc(Br)s2)s1 | 0 | 0 | 0 | 0 | 0[12.7 µM]
CCn1c(SCC(=O)c2ccccc2)nnc1-c1ccoc1C | 0 | 0 | 0 | 0 | 0
SMILES | BAZ2B block | HP1b binding inh | GLS inh | JMJD2A Tudor | G9a inh
CC(=O)c1ccccc1OCCOc1ccccc1C(C)=O | 0 | 0 | 0 | 0 | 0
CCc1ccc(NC(=O)C(C)OC(=O)CCN2C(=O)C3CC=CCC3C2=O)cc1 (stereo unspecified) | - | 0 | 0 | 0 | -
COc1ccc(N2CCN(C(CNC(=O)C(=O)NCCCN(C)C)c3cccnc3)CC2)cc1 (stereo unspecified) | 0 | 0 | 0 | 0 | 0
O=C(O)Cn1c(-c2ccccc2)nc2ccccc21 | 0 | 0 | 0 | 0[11.4 µM] | 40µM
CCNc1ncc2nc(C)c(=O)n(CCOC)c2n1 | - | - | - | - | 0[0.501 µM]
COc1ccc(S(=O)(=O)n2nc(-c3ccco3)nc2NCc2ccc(N(C)C)cc2)cc1 | 25µM | 0 | 0 | 13µM | 11µM
Cc1cc([N+](=O)[O-])cc(/C=N\NC(=O)C2COc3ccccc3O2)c1O (stereo unspecified) | 28.2µM | 0 | 0 | 50.1µM | 0
Cc1ccc(S(=O)(=O)CCN2CCC(n3cccc3)CC2)cc1 | 40µM | 0 | 0 | 0 | -
CSc1ccc(/C=N/NC(=O)c2ccc(C)c(C)c2)cc1 | 50µM | 0 | 0 | ? | 0
CCCC(=O)N(C)c1nnc(-c2ccc(OC)cc2)s1 | 0 | 0 | 0 | 0 | 45µM
CCOC(=O)c1nn(-c2ccccc2)c(=O)cc1OCC(=O)Nc1cc(C)ccc1OC | 0 | 0 | 7.9µM | 0 | 0
Cc1cc(NC(=O)C(C)SCC(=O)Nc2ccccc2C(C)(C)C)no1 (stereo unspecified) | 0 | 0 | 0 | 0 | 0[2.33 µM]
COc1ccc(-n2nc(C(=O)Nc3ccc(C(C)=O)cc3)nc2-c2ccccc2)cc1 | 0 | 0 | 0 | 0 | ?
Cc1ccc(N(O)C(=O)NCCCCNC(=O)N(O)c2ccc(C)cc2)cc1 | 0 | 0 | 0 | ? | 79.4µM
CC(=O)[C@H]1CC[C@H]2[C@@H]3C=CC4=CC(=O)CC[C@@]4(C)[C@H]3CC[C@]12C | - | - | 0 | - | 0[21.5 µM]
CC(=O)Nc1ccc(S(=O)(=O)NCc2ccccn2)cc1 | 0 | 0 | 0 | 5.01µM | 0
COc1ccc(C(=O)/C=C(\C)Nc2ccc3c(c2)OCO3)cc1 | 50µM | ? | 0 | 28µM | 71µM
Cc1cc(C)n(C(=O)CNC(=O)Cc2ccccc2)n1 | - | ? | 0 | 0 | 0
Cc1cccc(C(c2sc3nc(-c4ccco4)nn3c2O)N2CCN(Cc3ccccc3)CC2)c1 (stereo unspecified) | 0 | 0 | 0 | 0 | 0
COc1ccc(CNCC(O)COCc2cccs2)cc1 (stereo unspecified) | ? | 0 | 0 | 1.6µM | ?
CCOC(=O)c1ccc2c(c1)nc(SC(C)C(=O)NCC1CCCO1)n2CC (stereo unspecified) | 0 | 0 | 0 | 0 | 0[12.7 µM]
COc1ccc(CN2CCN(C(=O)c3cccs3)CC2)cc1Br | 50µM | ? | 0 | 35µM | 35µM
O=[N+]([O-])c1cc(/C=N/O)ccc1SCc1ccccc1 | 0 | 0 | 0 | 0 | 0
O=C(NNC(=S)NC(=O)c1ccccc1[N+](=O)[O-])c1ccccc1Cl | 0 | 0 | 0 | 0 | ?
Oc1ccc(/C=N/Nc2nccnc2Cl)c(O)c1 | 14µM | 0 | 0 | 50µM | 0
SMILES | BAZ2B block | HP1b binding inh | GLS inh | JMJD2A Tudor | G9a inh
CN(C(=O)c1ccccn1)c1nnc(-c2cnccn2)s1 | 79µM | 0 | 0 | 0 | 45µM
Cc1cccc2c(N=O)c(O)[nH]c12 | 0 | 0 | ? | ? | 0[12.7 µM]
O=C(NCCc1ccccc1)c1nc2c(nnn2Cc2ccccc2Cl)c(=O)[nH]1 | 0 | 0 | 0 | 0 | 0
c1ccc2c(c1)CCN(Cc1nnnn1Cc1ccc3c(c1)OCO3)C2 | 0 | 0 | 0 | 0 | 0
O=C(c1ccncc1)N(c1ccc2oc3c(c2c1)CCCC3)S(=O)(=O)c1cccc([N+](=O)[O-])c1 | ? | 0 | 0 | ? | 3.55µM
CCOC(=O)c1c(NC(=O)CSc2cn(CCNC(=O)c3ccc(OC)c(OC)c3)c3ccccc23)sc2c1CCC2 | 0 | 0 | 0 | 0 | 0
O=C(O)c1ccc(N/N=C/c2cc(Br)cs2)cc1 | 0 | 0 | 8.9µM | 0 | 0
COc1ccc(Cc2noc(=O)[nH]2)cc1 | - | - | 0 | - | -
CC(C)COC(=O)c1cc(-c2ccc(/C=N/n3cnnc3)o2)ccc1Cl | 0 | 0 | 0 | 0 | 10µM
N#CCCN(C(=S)Nc1ccc(S(=O)(=O)N2CCOCC2)cc1)c1ccccc1F | 0 | 0 | 0 | 0 | 45µM
